Compound activity deposited in PubChem BioAssay by Center for Chemical Genomics, University of Michigan.
A selection: hits, their analogues and other compounds. The true share with any hit is near 0.86%.
HIV TAR-Tat = HIV-1 TAR-Tat binding disruption; HIV-1 TAR RNA, Tat peptide displacement FRET; hits give high values; z-score (test concentration not listed); 100,000 tested, 0.6% active; active = z-score of 3 or more in at least 2 runs
CDC25B CDK2 inh = human CDC25B-CDK2/CyclinA binding inhibition; HTRF CDC25B-CDK2/CyclinA binding, anti-His/anti-Flag; hits give high values; z-score (no concentration beside the values); 94,000 tested, 0.72% active; AID 1259370; in the data active = z-score above about 3.2
The depositor's hits bear a star; nt = no result shown.

SMILES | HIV TAR-Tat | CDC25B CDK2 inh
Cc1nn(C)c(C(=O)NNC(=O)COc2ccc(Cl)cc2Cl)c1[N+](=O)[O-] | nt | -1.2
CC(=O)OC[C@H]1O[C@@H](OCc2ccccc2)[C@H](OC(C)=O)[C@@H](OC(C)=O)[C@@H]1OC(C)=O | nt | -0.63
Cc1ccc(CNC(=O)c2ncoc2-c2cccs2)o1 | 1.7 | nt
O=C(O)c1ccc2c(c1)[C@@H]1C=CC[C@@H]1[C@H](c1cccc(Cl)c1)N2 | nt | 0.38
COc1ccc(N2CSC3=C(C#N)C(c4c(OC)ccc5ccccc45)CC(=O)N3C2)c(OC)c1 (configuration not stated) | 1.6 | 3.8*
O=C(O)CN1CCSc2ccc(S(=O)(=O)N3CCCC3)cc21 | 0.53 | nt
O=S(=O)(c1ccc(F)cc1)N1CCN(C/C=C/c2ccccc2)CC1 | nt | -0.58
O=c1[nH]cc(Cl)cc1Cl | nt | 6.4*
O=C(O)CNC(=O)c1c(F)cccc1Cl | nt | -1.5
CNC(=O)NNC(=O)Cn1cc(Cl)c(=O)c(Cl)c1 | nt | 0.55
CN1CCN(Cc2c(O)ccc3c(=O)c(-c4ccc(Cl)cc4)c(C(F)(F)F)oc23)CC1 | 2.9 | -0.95
COc1ccc(-c2nnc3c4cc5c(cc4n(Cc4ccccc4F)cc2-3)OCCO5)cc1OC | 1.1 | 7.3*
COc1ccc(-c2cc3nc(C)cc(NCC(C)C)n3n2)cc1OC | 2.6 | -0.86
O=C(CSc1ccc(-c2ccncc2)nn1)Nc1ccc(Br)cc1 | 1.1 | nt
COc1cc2c3c(c1OC)C1(C=CC(=O)C=C1)CC3N(C)CC2 (configuration not stated) | -3 | 8.3*
NCCc1ccc(O)c(O)c1 | 25* | -0.08
CCN(CC)c1ccc(C2CC(=O)C3=C(C2)Nc2ccccc2NC3c2ccco2)cc1 (configuration not stated) | 25* | 1.2
Cc1nc2cc(Nc3nnc(-c4ccc(Cl)cc4)c4ccccc34)ccc2n1C | nt | 14*
O=C1c2ccccc2-c2onc3c(N4CCOCC4)cc(NCCO)c1c23 | -4.5 | 0.79
CCCN1C(=O)C2(c3ccccc31)c1c(oc3ccc(C)cc3c1=O)C(=O)N2CCCOC (configuration not stated) | 0.4 | -1.1
COc1ccc(N2CSC3=C(C#N)C(c4ccc(O)c(OC)c4)CC(=O)N3C2)c(OC)c1 (configuration not stated) | -4.1 | 3.5*
CSc1ccc(C2CC(=O)N3CN(c4ccc(F)cc4)CSC3=C2C#N)cc1 (configuration not stated) | -4.9 | 5.2*
CCN1CCN(C(=O)c2c(C)oc3c2cc(OC(C)=O)c2ccccc23)CC1 | -2.3 | 7.7*
CCc1nnc(NC(=O)C(=O)c2cc(C)n(-c3ccc(F)cc3)c2C)s1 | 2.3 | -2.8
Cc1cc(-c2ccc(S(=O)(=O)NCc3ccccc3C)s2)on1 | 0.38 | nt
SMILES | HIV TAR-Tat | CDC25B CDK2 inh
O=C(Nc1ccc2oc(-c3ccccc3)nc2c1)c1nc(-n2cnnc2)ccc1Br | 2.5 | nt
CC1(C)Cc2c(C#N)c(SCc3ccccc3)nc(N3CCCC3)c2CO1 | -0.14 | 0.79
CCOC(=O)c1sc2nc(C)nc(Oc3ccc(OCC)cc3)c2c1C | -0.13 | nt
COc1ccc(CN=C2NS(=O)(=O)C(c3ccc(C(C)C)cc3)=C2C)cc1OC | -0.17 | -5.7
COC(=O)CC(C(=O)OC)P(=O)(O)CN(C)S(C)(=O)=O (configuration not stated) | nt | 4.5*
CCc1cc2c(=S)[nH]cnc2s1 | nt | -0.86
CC(=O)Nc1ccc(-n2nncc2-c2ccco2)cc1 | 1.3 | nt
O=C1c2ccccc2C(=O)c2cc(NC(=O)C(Cl)(Cl)Cl)ccc21 | nt | 16*
CC(=O)c1ccc(NC(=O)CSc2nnc(-c3ccc4ccccc4c3)n2C)cc1 | nt | 6.9*
Cc1cc(C)cc(N2C(=O)c3cc4occc4n3CC2(C)C(=O)NC2CCC(C)CC2)c1 (configuration not stated) | 12* | nt
O=C(Cc1ccc(NC(=O)N2CCSc3ncccc32)cc1)Nc1ccc(Br)cc1 | 0.53 | 16*
CCOc1ccc2nc(NS(=O)(=O)c3ccc4c(c3)NC(=O)CC(C)S4)sc2c1 (configuration not stated) | 0.55 | nt
COc1ccc(C2CC(=O)N3CN(C(C)c4ccccc4)CSC3=C2C#N)cc1OC (configuration not stated) | 1.1 | 5.5*
CCN(CC)CCn1cnc2scc(-c3ccccc3)c2c1=O | 0.62 | -1.7
Cc1c(C(=O)O)sc2ncnc(NCc3ccc4c(c3)OCO4)c12 | 5* | nt
CCOC(=O)C1CCN(c2ccc([N+](=O)[O-])s2)CC1 | 3.5* | nt
N#CC1=C2SCN(c3ccc(Br)cc3)CN2C(=O)CC1c1cccs1 (configuration not stated) | 2.7 | 0.05
O=C(O)c1ccccc1-c1c2ccc3cc(O)ccc3c2oc2c1ccc1cc(=O)ccc12 | 25* | -0.05
CC1CCCC(C)N1CCCNC(=O)CCC(=O)N1CCSc2ccccc21 (configuration not stated) | 0.08 | nt
Cn1nc(NC(=O)/C=C/c2ccc(OC(F)(F)F)cc2)c2c(F)cccc21 | nt | -0.15
CC(C)(C)NC(=O)c1cccc(N2C(=O)c3cccc([N+](=O)[O-])c3C2=O)c1 | nt | 0.16
Cc1[nH]c(=O)[nH]c(=O)c1S(=O)(=O)Nc1ccc(-c2ccno2)cc1 | 1 | nt
COc1ccc2cc(C(=O)Nc3ccc(F)cc3)sc(=O)c2c1OC | 3.9 | 0.7
Cn1c(=O)c2c(-c3ccccc3Br)n(-c3ccccc3)cc2n(C)c1=O | 0.54 | -0.69
Cc1nn(-c2ccccc2)nc1C(=O)NNC(=O)c1ccccc1 | nt | -0.23
SMILES | HIV TAR-Tat | CDC25B CDK2 inh
CCCCc1cnc2c(c1SCC(=O)Nc1nc(C)cs1)c(=O)n(C)c(=O)n2C | 0.68 | nt
COC(=O)c1c(SCc2ccccc2)[nH]c2cc(Cl)ccc2c1=O | -0.86 | nt
CC1=C(c2ccccc2)S(=O)(=O)NC1=NCCCN1CCN(c2cc(C)ccc2C)CC1 | -0.09 | 13*
O=C1c2ccccc2-c2onc3c(N4CCOCC4)cc(NC4CCCCC4)c1c23 | 0.24 | -0.89
Cc1sc2ncn(CC(=O)N3CCCCCC3)c(=O)c2c1S(=O)(=O)N1CCN(C)CC1 | nt | 19*
O=C(O)CSCC(=O)Nc1nc(SCc2ccc(Cl)cc2)n[nH]1 | nt | 7*
N#CC1=C2SCN(Cc3ccco3)CN2C(=O)CC1c1ccc(Br)cc1 (configuration not stated) | 2.1 | -1.8
O=C(CSc1nnnn1-c1ccccc1)Nc1ncc2c(n1)CC(c1ccco1)CC2=O (configuration not stated) | -4.7 | 15*
CCOC(=O)c1c(N)sc(C)c1C | 0.93 | -0.25
CC(=O)Oc1cc(OC(C)=O)c2c(c1)O[C@H](c1ccc(OC(C)=O)c(OC(C)=O)c1)[C@@H](OC(C)=O)C2 | 0.8 | nt
NS(=O)(=O)c1ccc(CNS(=O)(=O)c2cccc3nsnc23)cc1 | nt | -1.8
C/C(=C/C(=O)NN(C)C)C(=O)O | nt | -4
COc1cc(C)ccc1OCCSc1nnc(-c2cccc(C)c2)o1 | 2.3 | -0.41
CC(=O)N1c2c(cc(Br)cc2S(=O)(=O)Nc2cc(F)ccc2F)CC1C (configuration not stated) | nt | -0.49
Cc1cc(NS(=O)(=O)c2cc3c(cc2C)N(C)CCO3)ccc1Br | 0.36 | nt
Cc1nc2c3ccccc3n3c(CCCC(=O)N4CCN(C(=O)c5ccco5)CC4)nnc3n2n1 | nt | 0.41
C=CC1=C(C(=O)O)N2C(=O)[C@@H](NC(=O)/C(=N\O)c3csc(N)n3)[C@H]2SC1 (stereo in doubt) | -0.39 | nt
OCC1O[C@H](O)C(Cl)C(O)C1O (some centres not stated) | nt | -2.6
